Laboratory results from PubChem BioAssay (Tox21).
Several values for one entry are separate records, joined by “and”; a condition that tells them apart may be missing. Equal entries are not always repeated. Results filed as inconclusive are left out. Entries that show only a call come without a potency. The source holds several records for some structures; these can differ, active in one and inactive in another. Activity calls are given as the source filed them. The call rests on the fitted dose curve; in most records, active means well fitted cell-killing curve with a large enough effect in the repeat runs; inconclusive means weak or mixed curves, or effect the other way; inactive means flat fitted curve, though single readings scatter.

Experiment: qHTS RealTime-Glo MT Cell Viability Assay in HEK293 cells - 8 hour (AID 1224887); further: nearly all actives have a fitted effect of over 50% in size
Conditions: RealTime-Glo luminescence; series mostly up to 76.8 µM
Excerpt: U.S. Tox21 Program National Center for Advancing Translational Sciences [NCATS] NIH Chemical Genomics Center [NCGC] U.S. Environmental Protection Agency [EPA] National Institutes of Environmental Health Sciences [NIEHS] National Toxicology Program [NTP] U.S. Food and Drug Administration [FDA] Tox21 Assay Overview: Measure of cell viability is critical in the cell-base assay. Analysis of cell viability is necessary for the characterization of cell responses to cytotoxic drugs and environmental stress. A RealTime-Glo MT Cell Viability Assay to monitor cell viability in real time of continues cell culture during 40 hours of compound treatment was used to screen Tox21 10K library compounds in Hek293 cells. The RealTime-Glo MT Cell Viability Assay is a nonlytic, homogeneous, bioluminescent method to measure cell viability in real time using a simple, plate-based method. The assay involves adding NanoLuc luciferase and a cell-permeant prosubstrate to cells in culture. Viable cells reduce the proprietary prosubstrate to generate a substrate for NanoLuc luciferase. This substrate diffuses from cells into the surrounding culture medium, where it is rapidly used by the NanoLuc Enzyme to produce a luminescent signal. The signal correlates with the number of viable cells, making the assay well suited for cytotoxicity studies.
Tox21 Assay Protocol Summary: The mixture of Hek293 cell suspension and reagents were dispensed at 600cells/6 ul/well in 1536-well tissue culture treated black solid bottom plates using a Multidrop dispenser. After the assay plates were incubated at a 37 C/5% CO2 incubator for 5 hours, 23 nL of compounds dissolved in DMSO, positive and negative controls was transferred to the assay plate by a pintool work station. The plates were incubated at 37 C for 40 hours. The luminescence intensity were measured at 0h, 8h, 16h, 24h, 32h and 40h time points using ViewLux plate reader during compound treatment.
Potency means the concentration at half of the fitted maximal effect.

Row | SMILES | Potency
1 | C[C@]12CC[C@@H]3c4ccc(O)cc4C[C@@H](CCCCCCCCCS(=O)CCCC(F)(F)C(F)(F)F)[C@H]3[C@@H]1CC[C@@H]2O (stereo not given in full) | 43.6 µM (active)
2 | CN(C)C=O | inactive
3 | CCN(CC)CCOC(=O)c1ccc(N)cc1 | inactive
4 | N[C@@H](Cc1c[nH]c2ccc(O)cc12)C(=O)O | inactive
5 | Cc1c(N(C)C)c(=O)n(-c2ccccc2)n1C | inactive
6 | COc1ccc(C(=O)c2ccccc2)c(O)c1 | inactive
7 | CN/C(=C\[N+](=O)[O-])NCCSCc1ccc(CN(C)C)o1 | inactive
8 | NC(=O)OCC(COC(N)=O)c1ccccc1 | inactive
9 | CCCCCCCCCCCCCCCCCC(=O)OCC(O)CO (stereo not given) | inactive
10 | COC1=CC(=O)C[C@@H](C)[C@]12Oc1c(Cl)c(OC)cc(OC)c1C2=O | inactive
11 | CC(C)(C)NCC(O)c1ccc(O)c(CO)c1 (stereo not given) | inactive
12 | CCOC(=O)C(C)(C)Oc1ccc(Cl)cc1 | inactive
13 | COC(=O)C1CCC(C(=O)OC)CC1 (stereo not given) | inactive
14 | C[C@]12C=CC(=O)C=C1CC[C@@H]1[C@@H]2C(=O)C[C@@]2(C)[C@H]1CC[C@]2(O)C(=O)CO | inactive
15 | O=[N+]([O-])c1ccc(O)cc1 | inactive
16 | C1CNCCN1 | inactive
17 | COc1cc(C=O)ccc1O | inactive
18 | O=C(O)Cc1cccc2ccccc12 | inactive
19 | OCCCc1ccccc1 | inactive
20 | CCN1CCCC1=O | inactive

Row | SMILES | Potency
21 | CCCCCCCCCCCCCC(=O)OC(C)C | inactive and 9.77 µM (active)
22 | COc1ccccc1NC(=O)CC(C)=O | inactive
23 | NC(=O)NO | inactive
24 | O=C(O)CN(CC(=O)O)CC(=O)O | inactive
25 | O=c1cc[nH]c(=O)[nH]1 | inactive
26 | C=C(C)C(N)=O | inactive
27 | CCCCOC(=O)CCCCCCCCC(=O)OCCCC | inactive
28 | Oc1cccc(O)c1 | inactive
29 | Nc1cccc(N)c1 | inactive
30 | NC(=O)N1c2ccccc2C=Cc2ccccc21 | inactive
31 | CCCCOCCOCCOC(C)=O | inactive
32 | CCCCCCCCOc1ccc(C(=O)c2ccccc2)c(O)c1 | inactive
33 | CC(C)Cc1ccc(C(C)C(=O)O)cc1 (stereo not given) | inactive
34 | CC(C)=CCC/C(C)=C/CO | inactive
35 | C/C=C/c1ccc(O)c(OC)c1 | inactive
36 | OC[C@@H](O)[C@@H](O)[C@H](O)[C@H](O)CO | inactive
37 | COc1cc(O)c(C(=O)c2ccccc2)cc1S(=O)(=O)O | inactive
38 | O=C(OCc1ccccc1)c1ccccc1 | inactive
39 | C=C(C)OC(C)=O | inactive
40 | O=C1CCCCCN1 | inactive
